Assay outcomes as filed in PubChem.
Hits are enriched below; roughly 3.5% of the tested compounds scored in any of these assays.
CHRM1 antagonist – human CHRM1 antagonism | P11229 | CHO-K1 hM1, Fluo-8 calcium fluorescence, ACh EC80 antagonist | 360,000 tested, 1.3% active | inhibition, % at 3 µM | AID 588852;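 active = percent inhibition above its own plate's cutoff, namely the mean of that plate's compound wells plus 3 SD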;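 also: peak over basal fluorescence ratio during 140 s after agonist addition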
Target sequence (P11229 whole entry, looked up): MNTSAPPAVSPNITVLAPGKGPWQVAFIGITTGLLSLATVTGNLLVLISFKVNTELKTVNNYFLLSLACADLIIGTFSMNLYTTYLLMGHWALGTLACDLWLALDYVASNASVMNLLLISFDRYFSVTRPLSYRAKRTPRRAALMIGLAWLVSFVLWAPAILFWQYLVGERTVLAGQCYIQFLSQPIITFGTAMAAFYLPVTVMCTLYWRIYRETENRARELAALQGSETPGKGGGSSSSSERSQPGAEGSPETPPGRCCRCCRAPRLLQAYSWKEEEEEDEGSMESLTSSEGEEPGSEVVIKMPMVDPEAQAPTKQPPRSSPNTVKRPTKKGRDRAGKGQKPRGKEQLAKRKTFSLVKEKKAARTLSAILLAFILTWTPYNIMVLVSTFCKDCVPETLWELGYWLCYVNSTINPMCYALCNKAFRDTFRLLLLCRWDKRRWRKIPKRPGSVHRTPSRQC
CHRM1 PAM – positive allosteric modulators of human M1 muscarinic receptor. P11229. CHO-K1 hM1, Fluo-8 calcium fluorescence, ACh EC20; 0% = ACh EC20, 100% = maximal ACh. activation, % at 3 µM. 360,000 tested, 0.088% active; in the data active = activation above about 19%, passing the limit was not always enough
ATG4B inh – inhibitors of human ATG4B cysteine protease; AID 504462; inhibition, % at 8.33 µM; ATG4B cleavage of LC3-PLA2, NBD-HPC fluorescence, 1 h; Q9Y4P1; 340,000 tested, 0.51% active; in the data active = inhibition above about 40%
M1 ag – agonists of human M1 muscarinic receptor. CHO-K1 hM1, Fluo-8 calcium fluorescence, agonist mode; 0% DMSO, 100% acetylcholine EC100. AID 588814. activation, % at 3 µM. 360,000 tested, 0.33% active;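 active = activation above the run's mean compound activation plus 3 SD, cut at about 16% in these data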;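 also: peak over basal fluorescence ratio within a 140 s kinetic read after compound addition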
Myeloid diff MLP – myeloid differentiation induction. ER-HoxA9 myeloid progenitors, lysozyme-GFP differentiation, flow cytometry. calls only at 10 µM. 360,000 tested, 1% active. AID 624256;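 active = normalized GFP-positive differentiation at or above the plate's own cutoff, the solvent-only control mean plus 3 SD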;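 also: cells exposed to compound for four days before flow analysis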
SKN-1 block – blocks SKN-1 activity in C. elegans | C. elegans VP596 Pgst-4::GFP/RFP ratio, acrylamide-induced, 24 h | inhibition, % at 21.8 µM | 360,000 tested, 0.49% active;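 active = interference check ratio from 0.5 to 1.5 plus GFP to RFP signal ratio inhibition reaching or exceeding a fixed threshold, cut at about 30% in these data, passing the limit was not always enough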
ATG4B conf – confirmation of human ATG4B inhibitors; shares compounds with ATG4B inh; ATG4B protease fluorescent substrate cleavage assay; inhibition, % at 8.33 µM; 320 tested, 92% active; AID 504757; in the data active = inhibition above about 39%
PLA2 ctr – inhibits human PLA2, flagging false ATG4B inhibitors; inhibition, % at 8.33 µM; shares compounds with ATG4B inh; 1,600 tested, 66% active; purified PLA2, NBD-C6-HPC fluorescence, 45 min; in the data active = inhibition above about 50%
Target sequence (P04054 whole entry, looked up): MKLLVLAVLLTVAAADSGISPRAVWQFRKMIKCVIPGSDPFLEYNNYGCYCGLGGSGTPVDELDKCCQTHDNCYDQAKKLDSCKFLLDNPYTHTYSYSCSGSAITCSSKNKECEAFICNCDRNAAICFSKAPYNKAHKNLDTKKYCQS
Numbers stand for hits; 0 = inactive; - = not tested or not shown; + = active, no number.

SMILES	CHRM1 antagonist	CHRM1 PAM	ATG4B inh	M1 ag	Myeloid diff MLP	SKN-1 block	PLA2 ctr	others
CCCn1c(NC(=O)c2cccc(S(=O)(=O)N3CCCC3)c2)nc2ccccc21	0	0	0	0	0	0	57
O=C(NCc1ccc(Cl)cc1)c1ccccc1CCc1ccccc1	0	0	55	0	0	0	53
CCn1nnc2cc(C(=O)OCC(=O)N(C)Cc3cccc(F)c3)ccc21	0	0	0	0	0	0	-
Cc1ccc([N+](=O)[O-])cc1S(=O)(=O)Nc1ccc(C(=O)NCc2ccccn2)cc1	0	0	0	0	0	0	-
O=C(c1cc2c(s1)-c1ccccc1OC2)N1CCN(c2ccccc2)CC1	0	0	0	0	0	0	-
N#C/C(C(N)=O)=c1/ccc2c(c1)N1C3=C(CCCC3)CC3CCCCC31N=2 (centres undefined)	-	-	0	-	-	-	-
Cc1ccc(S(=O)(=O)N(Cc2ccccc2)Cc2ccco2)cc1	0	0	44.3	0	0	0	55.9
Cc1ccc(C(=O)O/N=C2\CCCc3ccccc32)cc1	0	0	43	0	0	0	0	ATG4B conf=58
CCOc1ccc(C(=O)C2CCN(CC(=O)Nc3ccccc3N3CCOCC3)CC2)cc1	0	0	44	0	0	0	0	ATG4B conf=65
Cc1ccc(-c2cc(C(=O)O)c3sc(N4CCCCC4)nc3n2)cc1	0	0	40	0	0	0	0
COC(=O)c1ccc(CSc2nc3c(c(=O)n2-c2ccc(C)cc2)SCC3)o1	0	0	48	0	0	0	70
CCOc1cc(CNCCO)cc(Br)c1OCc1ccccc1	0	0	0	0	0	0	-
CCc1ccccc1NC(=S)NC1CC2CCCC(C1)N2Cc1cccs1 (centres undefined)	0	0	48	0	0	0	0
CC(C)c1ccc(NC2CCCN(C(=O)c3cc(C(C)C)nc(N)n3)C2)cc1 (centres undefined)	0	0	75	0	0	0	77
CCCCCCSc1nnc(-c2cnn(-c3ccccc3)c2-n2cccc2)n1C	0	0	44	0	0	0	58
Fc1ccc(CNc2nc(-c3ccco3)cc(C(F)(F)F)n2)cc1	0	0	41.3	0	0	0	52.3
Cc1c(Cl)c([N+](=O)[O-])nn1CCCC(=O)Nc1cccc(Cl)c1	0	0	74.8	0	0	0	78.4
O=[N+]([O-])c1ccc(N/N=C/c2c[nH]c3ccccc23)c(S(=O)(=O)Nc2ccc(Cl)cc2)c1	0	0	42	0	+	0	53
COC(=O)c1ccc(CSc2nnc(-c3c[nH]c4ccccc34)n2-c2ccccc2)cc1	0	0	46	0	0	0	67
CC(C)c1ccccc1NC(=O)COC(=O)c1c2c(nc3ccccc13)CCN(Cc1ccccc1)C2	37	0	46	0	0	0	58
CCn1nc([N+](=O)[O-])c(C(C#N)c2nc3cc(C(F)(F)F)ccc3s2)c(Cl)c1=O (centres undefined)	0	0	99	0	+	0	101
COCCN(C(=O)CCC(=O)Nc1ccccn1)C(C(=O)NCCC(C)C)c1ccc(F)cc1 (centres undefined)	0	0	0	0	0	0	-
CCCS(=O)(=O)NC(=O)C1(C)CCCN(C(=O)c2ccc(F)c(Cl)c2)C1 (centres undefined)	0	0	-	0	0	0	-
CCCSc1nnc(N2C(=O)C(O)=C(C(=O)c3ccco3)C2c2ccccc2F)s1 (centres undefined)	0	0	0	0	0	0	-
Cc1cn([C@H]2C[C@H](O)[C@@H](/C=C/C(=O)NCc3cccc4ccccc34)O2)c(=O)[nH]c1=O	0	0	-	0	0	0	-
SMILES	CHRM1 antagonist	CHRM1 PAM	ATG4B inh	M1 ag	Myeloid diff MLP	SKN-1 block	PLA2 ctr	others
COc1ccc(CCNC(=O)CSc2ccc3nnc(CCNC(=O)c4ccc(C)cc4)n3n2)cc1OC	0	0	0	0	0	0	-
Cc1ccccc1NC(=O)c1sc(Cl)nc1-c1ccccc1	0	0	0	0	0	0	-
COc1cccc(-c2sc3ccccc3c2-c2ccc(OCCN3CCCC3)cc2)c1	0	0	0	0	0	0	-
Cc1ccccc1S(=O)(=O)N1[C@@H](c2ccc(Br)cc2)C(C(=O)O)=CC[C@H]1c1ccc(Cl)cc1	0	0	43	0	0	0	0	ATG4B conf=46
CC[C@H](C)Cc1cn([C@@H](CCCN=C(NC(=O)OC(C)(C)C)NC(=O)OC(C)(C)C)C(=O)NCCCCCCCCCCC(=O)N2CCN(C(=O)OC(C)(C)C)CC2)nn1	0	0	0	0	0	0	-
O=C(N/N=C/c1ccc(-c2ccc(S(=O)(=O)Nc3ncccn3)cc2)o1)c1cc2ccccc2cc1O	0	0	75	0	0	0	0	ATG4B conf=0
COc1ccc(C)cc1S(=O)(=O)N(CC(=O)Nc1cccc([N+](=O)[O-])c1)c1cc(C)cc(C)c1	0	0	83	0	0	0	86
C=CCc1ccccc1OCC(=O)NNC(=S)NCc1ccccc1	0	0	69	0	0	0	69
Cc1ccccc1/C(N)=N/OC(=O)N1c2ccccc2Sc2ccccc21	0	0	54	0	0	0	60
CS(=O)(=O)Nc1ccc(C2=NN(C(=O)C3CCCCC3)C(c3cccs3)C2)cc1 (centres undefined)	0	0	76.7	0	0	0	80.8
CC1(C)Cc2ccccc2-c2nnc(SCC(=O)Nc3nc4ccccc4s3)n21	0	0	42	0	0	0	51
CCN1C(=O)[C@H]2[C@H]3CN=C(SCc4ccccc4)N3[C@@](CC)(C(=O)OC)[C@H]2C1=O	0	0	0	0	0	0	-
COc1cccc(CNc2cc(CSc3ccc(Cl)cc3)nc(C)n2)c1	0	0	54	0	0	0	63
C/[N+]([O-])=C\C1C(=O)CCCC1=O	0	0	0	0	0	0	-
Cc1ccc(OCc2cc(C(=O)N3CCc4sccc4C3)no2)cc1C	0	0	57	0	0	0	79
O=c1ncn(C2CCCCC2)c(=O)[nH]1	0	0	0	0	0	0	-
Cc1sc(NC(=O)CCl)c(C(=O)c2ccccc2)c1C	0	0	0	0	0	0	-
CC(C)N(C(=O)CSc1nnc(C2CC2)n1C1CC1)c1ccccc1	0	0	0	0	0	0	-
Cc1ccccc1C(=O)Nc1sc(C)c(C)c1C(=O)c1ccccc1	0	0	41	0	0	0	61
CC(C)c1ccc(NC2CCCN(C(=O)c3ccc(N4CCOCC4)cc3)C2)cc1 (centres undefined)	0	0	77	0	0	0	82
O=C(NNc1ccccc1)Nc1cc(Cl)ccc1Cl	0	0	0	0	0	0	-
CC(C)(C)C(=O)OCCNc1nc(-c2ccccc2)nc2ccccc12	0	0	54	0	0	0	63
CC(C)c1ccc(NC2CCCN(C(=O)CC3CCCC3)C2)cc1 (centres undefined)	0	0	87	0	0	0	89
Cc1sc(NC(=O)C2C3CCC(O3)C2C(=O)O)nc1-c1ccc(CC(C)C)cc1 (centres undefined)	0	0	56	0	0	0	69
O=C(CSc1nc2ccccc2c(=O)n1-c1ccc(Cl)cc1)N/N=C/C=C/c1ccccc1[N+](=O)[O-]	0	0	54	0	0	0	0	ATG4B conf=72
C[C@H](CO)N1C[C@H](C)[C@@H](CN(C)S(=O)(=O)c2cccc(C#N)c2)OCc2cnnn2CCCC1=O	0	0	-	0	0	0	-
